Test results from PubChem BioAssay AID488899 (Broad Institute, 2010).
“And” between values parts separate entries of the source, which are not always exact repeats. Equal entries are not always repeated. Hit rate of the full screen: of about 330,000 compounds, about 2,800 (0.85%) were called active.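 How the source made its calls: active means mean inhibition across replicates of 60% or more, whatever share of single replicates reaches that level; inconclusive means some that reach 60%, reason not given; inactive means mean inhibition across replicates below 60%.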 Many of the other results were omitted from the sample, so actives are more common in it than they were.

Assay: MITF transcriptional activity suppression – cell-based, SK-MEL-5, single point, luciferase, primary screen (AID 488899)
Details: SK-MEL-5 TRPM1 promoter luciferase, 24 h; at 12.5 µM; stronger effect = higher value
In the case of `CCCCCCCCCCCCn1ccc(=N)cc1`, the inhibition is reported as 80.1% (active). For `Cc1cccc(NC(=O)N2CC3CC(C2)c2cccc(=O)n2C3)c1` (stereo not given), the inhibition was -3.6% (inactive). In the case of `CC(C)c1c(CN(C)C(C)Cc2ccccc2)n(C)n(-c2ccccc2)c1=O` (stereo not given), the inhibition is reported as 9.81% (inactive). For `CCC(C)(O)C(=O)OC1C(=O)OC2CC3C(C)=CC(=O)C(O)C3(C)C3C4(O)OCC23C1C(C)C4O` (stereo not given), the inhibition was 72.8% (active). For `CC1CNCCN1c1ccc(Cl)cc1` (stereo not given), the inhibition was -17.8% (inactive). For `OCC#CC[N+]1(CC#Cc2ccccc2)CCCC1`, the inhibition was 2.94% (inactive). In the case of `c1ccc(CCN2CCC3(CC2)OCCO3)cc1`, the inhibition is reported as 9.66% (inactive). With `Cn1c(O)c(C=Nc2ccc3c(c2)CCC3)c(=O)n(C)c1=O` the inhibition was -24.2% (inactive). For `NCCc1c[nH]c2ccc(O)cc12`, the inhibition was 12.6% (inactive). For `Cc1cc2ccccn2c1C(C[N+](=O)[O-])c1c(F)cccc1Cl` (stereo not given), the inhibition was 7.17% (inactive). In the case of `O=C(O)CCn1cc(C=C2C(=O)NC(=S)NC2=O)c(-c2cccc(Br)c2)n1`, the inhibition is reported as 4.06% (inactive). With `Cc1ccc(P(=S)(c2ccc(C)o2)N2CCOCC2)o1` the inhibition was -0.096% (inactive). In the case of `N#Cc1ccc(Cn2cc(C(=O)c3ccco3)c3ccccc32)cc1`, the inhibition is reported as 12.8% (inactive). For `O=c1c2ccccc2nc(/C=C/c2ccc(F)cc2)n1-c1ccccc1O`, the inhibition was -2.83% (inactive). With `C[C@]12CCC3C(CC[C@H]4C[C@@H](O)CC[C@]34C)C1C[C@@H](O)[C@H]2O` (stereo not given in full) the inhibition was 2.08% (inactive). With `COC1C(O)C(C)OC(OC2CCC3(C=O)C(CCC4C3CCC3(C)C(C5=CC(=O)OC5)CCC43O)C2)C1O` (stereo not given) the inhibition was 74.9% (active). With `CC1=CC(=Cc2sc3ccccc3[n+]2C)C=C(C)O1` the inhibition was 69.6% (active). In the case of `CC1CC=CCC12C(=O)NC(=S)NC2=O` (stereo not given), the inhibition is reported as 6.98% (inactive). For `CC(=O)OC1C2(CC3N4C(=O)C5(CO)SSC4(CC31O)C(=O)N5C)OC(C)C(C)(C)C2=O` (stereo not given), the inhibition was 112% (active). For `COC(=O)C1=C(c2ccc(-c3ccccc3)c(F)c2)C[C@@H]2CC[C@H]1N2C(=O)NCc1ccc(F)cc1`, the inhibition was -8.41% (inactive). For `Fc1ccc(C2N3CCCN23)cc1` (stereo not given), the inhibition was 5.89% (inactive). In the case of `C[C@]12CC[C@H](O)C[C@H]1CC[C@@H]1C2CC[C@]2(C)[C@@H](C3=CC(=O)OC3)[C@@H](O)C[C@]12O` (stereo not given in full), the inhibition is reported as 80.6% (active). For `CC1=C2C(=O)C3C(CC=C4CC(OC5OC(O)C(O)C(O)C5CO)CCC43C)C2CCC12OC1CC(C)CNC1C2C` (stereo not given), the inhibition was 0.655% (inactive). With `CC(=O)N(C1=NCCCS1)c1ccccc1F` the inhibition was 6.66% (inactive). With `CC12CN3CC(C)(CN(C1)C3c1cccs1)C2` (stereo not given) the inhibition was -13% (inactive). In the case of `CN(C)C(=O)Oc1cc(OC(=O)N(C)C)cc(C(O)CNC(C)(C)C)c1` (stereo not given), the inhibition is reported as -3.47% (inactive) and -8.18% (inactive). For `CCOc1ccc(-c2cc(C)[n+](CCN(CC)CC)c(-c3ccc(OCC)cc3)c2)cc1`, the inhibition was 69.6% (active). In the case of `C[C@]12CCC3C(CC[C@H]4C[C@@H](O)CC[C@]34C)C1CC[C@@H]2O` (stereo not given in full), the inhibition is reported as 6.32% (inactive). For `COC(=O)C1=C(c2ccc3ccccc3c2)C[C@@H]2CC[C@H]1N2C(=O)NCCO`, the inhibition was -9.09% (inactive). With `O=C(c1ccccc1)C(O)(CN1CCCCC1)c1ccccc1` (stereo not given) the inhibition was 3.2% (inactive). With `CCN1c2nc3c(C)cccn3c(=O)c2CC2(C(=O)N(C)C(=O)N(C)C2=O)C1C` (stereo not given) the inhibition was 0.643% (inactive). In the case of `Cc1nn(Cc2ccccc2Cl)c(Cl)c1C(=O)OC(C(=O)NC(N)=O)C(C)C` (stereo not given), the inhibition is reported as -9.08% (inactive). With `COC(=O)C1=C(c2cccc(OCc3ccccc3)c2)C[C@@H]2CC[C@H]1N2C(=O)NCc1ccc(Br)cc1` the inhibition was -1.21% (inactive). In the case of `CC1C(=O)OC2CCN3CC=C(COC(=O)C(C)(O)C1(C)O)C23` (stereo not given), the inhibition is reported as -1.22% (inactive). With `CN(C)C(=O)NC(O)C(Cl)(Cl)Cl` (stereo not given) the inhibition was 8.39% (inactive).
